Compounds with a hit are over-represented: about 9% of the library has one in this group of screens.
IMPase cell inh = membrane-permeable compound that blocks inositol monophosphatase; P97697; CHO-M1 cells, IP1 accumulation, HTRF TR-FRET ratio; inhibition (IP1 accumulation), % at 46.1 µM; 120,000 tested, under 10 active; AID 901; active = well fitted curve in the direction sought with a large enough effect in the signal ratio, not every such curve was filed as active; inconclusive = small, poorly fitted or top-dose-only effect, or a change in a side signal; inactive = no such curve, though single readings can be large or run the other way; the % refers to the signal ratio;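 note: cells stimulated with carbachol in lithium chloride buffer; plate controls were DMSO basal wells for no effect and reference inhibitor wells for full effect; higher means more IMPase inhibition seen as more IP1 and lower FRET ratio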
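Seeded CHO-M1 cells were dosed with compound at up to 46 uM, stimulated with carbachol for 30 min, then lysed in IP-One detection reagents. Higher IP1 lowers the TR-FRET signal.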
ALDH1A1 inh = blocks purified human ALDH1A1 activity | Purified ALDH1A1, NADH fluorescence, propionaldehyde substrate | Potency, µM (series often up to 75.3 µM), for the others: top-dose activity, negative = inhibition, hits mostly inhibitors | 220,000 compounds, 7.3% hits | AID 1030;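 note: potency is the fitted concentration of half-maximal effect; plate controls were no enzyme wells and a reference inhibitor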
Target sequence (P00352 whole entry, looked up): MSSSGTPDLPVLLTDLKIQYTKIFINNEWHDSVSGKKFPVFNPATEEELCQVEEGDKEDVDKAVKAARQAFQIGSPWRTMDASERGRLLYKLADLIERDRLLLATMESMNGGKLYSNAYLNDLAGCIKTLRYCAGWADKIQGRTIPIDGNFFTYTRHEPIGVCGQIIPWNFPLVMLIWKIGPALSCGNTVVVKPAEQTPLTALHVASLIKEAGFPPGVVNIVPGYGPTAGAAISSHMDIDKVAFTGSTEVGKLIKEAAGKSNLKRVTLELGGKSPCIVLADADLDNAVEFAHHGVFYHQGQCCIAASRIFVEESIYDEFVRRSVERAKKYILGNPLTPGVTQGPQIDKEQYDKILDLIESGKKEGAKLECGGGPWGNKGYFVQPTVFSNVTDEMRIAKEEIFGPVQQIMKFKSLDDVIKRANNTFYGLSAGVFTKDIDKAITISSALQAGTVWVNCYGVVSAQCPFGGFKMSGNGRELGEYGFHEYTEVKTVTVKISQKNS
HPGD block = blocks human HPGD enzyme activity. P15428. purified HPGD, NADH fluorescence kinetic, PGE2 substrate. Potency, µM, inactives show top-dose activity change, negative = inhibition, hits mostly inhibitors. 150,000 compounds, 4.3% hits. AID 894; note: potency is the fitted concentration of half-maximal effect
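NADH formation kinetics: reaction with 30 uM PGE2 and 1 mM NAD+ (final), 20 nM enzyme, Tris-HCl pH 8 with Tween 20, after 15 min compound preincubation at room temperature. Fluorescence change, last versus first of five reads.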
* hit, by the source's call; [ ] = another dose, or the depositor's remark. Unless noted, calls come from the whole dose curve; as a rule, active = well fitted inhibition curve with a large enough effect (not every such curve was filed as active); inconclusive = small, poorly fitted or top-dose-only effect, or another doubt; inactive = no such curve, though single readings can be large or run the other way. Unless noted, % is set by controls: 0 for no effect and ±100 for the full control effect.

Results for Cc1cc(C=C2C(=O)CCCC2=O)c(C)n1-c1ccccc1 ?
IMPase cell inh: 13; ALDH1A1 inh: inconclusive; HPGD block: -8%

How did O=C1C=CC2=C3c4cc(O)c(O)cc4C[C@]3(O)COC2=C1 do in these assays?
ALDH1A1 inh: 5%; HPGD block: 16µM*

Results for COc1ccc(C)cc1NC(=O)C(OC(=O)CNC(=O)c1cc(C)cc(C)c1)c1ccccc1 (stereo not given) ?
ALDH1A1 inh: inconclusive; HPGD block: -3%

What do the screens show for `CC(O)(P(=O)(O)O)P(=O)(O)O`?
IMPase cell inh: 0[20.6 µM]; ALDH1A1 inh: 3%; HPGD block: -11%

How did CCOC(=O)c1c(N)ssc1=S do in these assays?
IMPase cell inh: 1; ALDH1A1 inh: 3.2µM*; HPGD block: 25µM*

How did Cc1ccc(C(=O)ONc2ccc(N=NC(=O)c3ccccc3O)cc2)cc1 do in these assays?
IMPase cell inh: 0; ALDH1A1 inh: inconclusive; HPGD block: 28µM*

How did CCc1ccc(NC(=S)N(Cc2cccnc2)Cc2ccco2)cc1 do in these assays?
ALDH1A1 inh: 4%

Results for O=Cc1ccccc1Oc1ccccc1 ?
IMPase cell inh: 8; ALDH1A1 inh: -9%; HPGD block: 0%

What do the screens show for `Cc1cc(C)n(NC(=S)NC2CCCCC2)c(=O)c1C#N`?
ALDH1A1 inh: 5%

What do the screens show for `COc1ccc(C2(C(=O)NCc3ccccc3Cl)CCOCC2)cc1OC`?
ALDH1A1 inh: 3%

Results for O=C(CSCc1ccccc1)Nc1cccc(C(=O)Nc2ccccc2C(=O)O)c1 ?
IMPase cell inh: 1; ALDH1A1 inh: -10%; HPGD block: -27%

Results for CN(C)/C=C/C(=O)c1cnc(-c2ccccc2Cl)s1 ?
ALDH1A1 inh: 7.1µM*

Results for CC(C)CCNC(=S)Nc1ccccc1F ?
IMPase cell inh: -8; ALDH1A1 inh: 1%; HPGD block: -17%

Results for O=C(CSc1nnc(Cc2cccs2)n1C1CCCCC1)N1CCCc2ccccc21 ?
IMPase cell inh: -7; ALDH1A1 inh: 3.5µM*; HPGD block: -23%

What do the screens show for `C=CCN1C(=O)/C(=C/c2ccc(N(C)C)cc2)S/C1=N\c1nnc(CC)s1`?
IMPase cell inh: -3; ALDH1A1 inh: inconclusive; HPGD block: -10%

How did CC(=O)C(C(C)=O)C1(O)C(=O)c2ccccc2C1=O do in these assays?
ALDH1A1 inh: 1.6µM*; HPGD block: 7%

What do the screens show for `CCC(=O)Nc1cccc(NC(=O)c2cccc([N+](=O)[O-])c2C)c1`?
ALDH1A1 inh: -7%; HPGD block: -11%

Results for Cc1nn(-c2ccccc2)c(Cl)c1C(=O)NCc1cccs1 ?
IMPase cell inh: -6; ALDH1A1 inh: -1%; HPGD block: 10µM*

What do the screens show for `Cn1c(=O)c2c(ncn2Cc2ccc(Cl)cc2)n(C)c1=O`?
IMPase cell inh: -4; ALDH1A1 inh: 4%

How did Cc1ccccc1-c1cncnc1NC1CCNCC1 do in these assays?
ALDH1A1 inh: 2%; HPGD block: -7%

What do the screens show for `Cc1cccc(CN2CCN(CC(=O)NCCc3ccc(Cl)cc3)C2=O)c1`?
IMPase cell inh: 10

What do the screens show for `COc1ccc(NC(=S)NCCSc2ccc(Cl)cc2)c(OC)c1`?
IMPase cell inh: 2; ALDH1A1 inh: 20µM*; HPGD block: 16µM*

How did O=C(c1cc(-c2ccccc2)on1)N1CCCC1 do in these assays?
IMPase cell inh: -9; ALDH1A1 inh: -1%; HPGD block: inconclusive

How did CC1(C)CC(=O)C2=C(C1)OC(N)=C(C#N)[C@@]21C(=O)N(CC(N)=O)c2ccccc21 do in these assays?
IMPase cell inh: 0; ALDH1A1 inh: 18%

Results for COc1ccc(CCCc2n[nH]c(=S)o2)cc1C ?
ALDH1A1 inh: 8.9µM*

Results for Cn1cccc1-c1cc(C(=O)N/N=C/c2cccc(O)c2)[nH]n1 ?
ALDH1A1 inh: 0%

How did Cn1cc(C=C2C(=O)CC(C)(C)CC2=O)c2ccccc21 do in these assays?
IMPase cell inh: 1; ALDH1A1 inh: 1.3µM*; HPGD block: -10%

What do the screens show for `O=C(NCc1cccnc1)c1cc(-c2cccs2)on1`?
IMPase cell inh: 5; ALDH1A1 inh: -6%; HPGD block: -11%

How did CC(=O)N1C(C)(C)CC(=NOC(=O)c2ccc(C)cc2)CC1(C)C do in these assays?
ALDH1A1 inh: 7%

How did CCOc1ccc(C(=O)NC(=S)NC2CCCC2)cc1[N+](=O)[O-] do in these assays?
ALDH1A1 inh: 13µM*; HPGD block: -11%

Results for COc1cc(C/C=C/c2ccccc2)c(OC)cc1O ?
ALDH1A1 inh: inconclusive; HPGD block: -7%

Results for COc1ccccc1NC=C1C(=O)OC(C)(C)OC1=O ?
IMPase cell inh: 4; ALDH1A1 inh: 0.35µM*; HPGD block: -15%

How did COc1ccc(NC(=O)CCN2C(=O)C3C4CCC(C4)C3C2=O)cc1 (stereo not given) do in these assays?
ALDH1A1 inh: 13µM*; HPGD block: -9%

Results for CC(C)Cn1c(CN(C)Cc2ccccc2)nc2c1c(=O)n(C)c(=O)n2C ?
IMPase cell inh: 1; ALDH1A1 inh: 3%; HPGD block: 3%

Results for COc1ccc(C(=O)c2coc3ccc(O)c(CN4CCCCC4)c23)cc1 ?
IMPase cell inh: 7; ALDH1A1 inh: 13µM*; HPGD block: -17%

Results for O=C(NNC1=NCCC1)C1CC1 ?
ALDH1A1 inh: 3%

What do the screens show for `CCOc1ccc(-c2cc(OC(=O)c3ccccc3)c3c(C)oc(C)c3c(=O)c2)cc1`?
IMPase cell inh: -2

Results for COc1ccc(CCNC(=O)CSc2nc3c(c(=O)n(C)c(=O)n3C)n2C)cc1OC ?
IMPase cell inh: -5; ALDH1A1 inh: 8%; HPGD block: -9%

What do the screens show for `COc1ccccc1NC(=O)c1ccc(CSc2ncccn2)cc1`?
ALDH1A1 inh: -7%

How did Cc1ccsc1/C=N/N1CCN(Cc2ccccc2)CC1 do in these assays?
ALDH1A1 inh: 16µM*

How did C=CCNC(=O)c1ccccc1CCc1ccccc1 do in these assays?
ALDH1A1 inh: -3%

Results for Cc1ccc(S(=O)(=O)NCCCCCC(=O)Nc2cccc(C)c2)cc1 ?
ALDH1A1 inh: inconclusive; HPGD block: -5%

Screening data deposited in PubChem by National Center for Advancing Translational Sciences (NCATS).
